Source: PubChem BioAssay AID2017 (National Center for Advancing Translational Sciences (NCATS), 2009)
Records with an inconclusive call do not appear. Calls of active or inactive are those of the source. The call rests on the fitted dose curve; in most records, active means well fitted curve in the direction sought with a large enough effect; inconclusive means small, poorly fitted or top-dose-only effect, or another doubt; inactive means no such curve, though single readings can be large or run the other way.

What follows are compounds tested on 4-diphosphocytidyl-2-C-methyl-D-erythritol kinase IspE (bacterial, species not stated) (assay: Confirmatory Assay for Inhibitors of Human Galactokinase (GALK): CDP-Me assay counterscreen). Details: ATP depletion, Kinase-Glo luminescence; series mostly up to 115 µM.
Description: NIH Molecular Libraries Probe Production Centers Network [MLPCN] NIH Chemical Genomics Center [NCGC] MLPCN Grant: R03 MH085689-01 Assay Submitter (PI): Kent Lai (University of Utah School of Medicine, 50 N Mario Capecchi Drive, Salt Lake City, UT 84132) NCGC Assay Overview The GHMP kinase family is a unique class of important enzymes that plays an essential role in many metabolic processes. It contains more than 170 protein members among which are the galactokinase (GALK) and the CMK enzymes. GALK plays a crucial role in galactose processing and is a potential therapeutic target for Classic Galactosemia (OMIM: 230400). CMK is involved for the non-mevalonate synthesis of isoprenoids precursors and natural products like sterols or ubiquinones which are important to many biological functions. Although the sequence identity between GALK and CMK is low, the three-dimensional structures and active sites are highly similar. Therefore to determine the validity and selectivity of an active compound observed in the GALK qHTS screen (AID: 1868), a bioluminescent counter-screen targeting bacterial CMK was developed. In addition, because the mevalonate independent synthesis of isoprenoids are more prevalent in opportunistic pathogens such as bacteria, CMK is a potential novel therapeutic target where selective inhibitors could be used to determine potential antibacterial effects. The CMK (provided by Kent Lai) was assayed using ATP and 4-diphosphocytidyl-2-C-methyl-D-erythritol (CDP-ME; Echelon, cat# I-M052) as substrates. Promega Kinase-Glo Plus (cat# V3774) technology was used to detect the residual ATP following kinetic reaction. Briefly, the Kinase-Glo Plus contains Ultra-Glo [5] luciferase and D-luciferin which generates a bioluminescence signal from the remaining ATP.
NCGC Assay Protocol Summary: Three uL/well of substrate solution (15 uM ATP, 30 uM CDP-ME, 20 mM HEPES pH8.0, 5 mM MgCl2, 40 mM KCl, 1 mM DTT, 0.01% BSA final concentration) was dispensed into 1536-well, assay plates (Greiner, solid white medium-binding plates) with Aurora Discovery BioRAPTR Flying Reagent Dispenser (FRD; Beckton-Dickenson). […] One uL/well enzyme solution (0.25 ug/mL CDP-Me kinase, 20 mM HEPES pH8.0, 5 mM MgCl2, 40 mM KCl, 1 mM DTT, 0.01% BSA final concentration) was then added using the FRD yielding a total kinase reaction volume of 4 uL/ well. After 1 hour of room temperature incubation, 4 uL Kinase-Glo Plus reagent was added for a final assay volume of 8 uL/well. After 1 min, luminescence was detected with the ViewLux plate reader (Perkin Elmer, Waltham, MA) using a 1 sec exposure time and 2x binning settings.

SMILES | outcome
O=c1[nH]c(/C=C/c2ccc([N+](=O)[O-])cc2)c([N+](=O)[O-])c(=O)[nH]1 | inactive
O=C1/C(=C\c2ccc(O)c(O)c2)C(c2ccccc2)=NN1c1ccccc1 | inactive
CCOC(=O)C1(Cc2cccc(F)c2)CCN(C(=O)COC)CC1 | inactive
CCOC(=O)c1c(C)[nH]c2c1-c1ccccc1C(=O)C2=O | inactive
Cc1nn(Cc2noc(C(=O)NCC3CCCO3)n2)c(C)c1Br (stereo not given) | inactive
N#C/C(=C(/O)c1cc2ccccc2o1)c1nc2ccccc2s1 | inactive
COc1ccc(C/C(O)=C(\C#N)c2nc3ccccc3s2)cc1 | inactive
CC1(C)CC(=O)C2=C(C1)NC(Nc1nc3ccccc3o1)=NC21CCCC1 | inactive
COC(=O)c1ccc(CSc2ccc3nnc(-c4ccccn4)n3n2)o1 | inactive
COc1ccc(-n2nnc3c(=O)n(CC(=O)N4CCC(C)CC4)cnc32)cc1 | inactive
Cc1ccc(C)c(CN2C(=O)CSc3ccc(C(=O)NCCN4CCOCC4)cc32)c1 | inactive
CCOc1cc(/C=C2/C(=N)N3C(=NC2=O)SN=C3S(C)(=O)=O)ccc1OS(=O)(=O)c1ccccc1 | inactive
CCOc1cc(/C=C2\C(=O)ON=C2c2ccccc2)cc(Br)c1O | inactive
O=C1c2ccccc2C(=O)C12OC2c1cccc2ccccc12 (stereo not given) | inactive
CC(=O)c1ccc(NC(=S)Nc2cccc3cnccc23)cc1 | inactive
O=C1C=CC2=C3c4cc(O)c(O)cc4CC3(O)COC2=C1O (stereo not given) | inactive
C=CCN1C(=O)/C(=C/c2ccc(OC(C)=O)c(OCC)c2[N+](=O)[O-])SC1=S | inactive
CS(=O)(=O)C1=NSC2=NC(=O)/C(=C\c3ccc(OS(=O)(=O)c4ccccc4)cc3)C(=N)N21 | inactive
Cc1nc(NS(=O)(=O)c2ccc(Cl)s2)c2c3c(sc2n1)CCCC3 | inactive
CCS(=O)(=O)C1=NSC2=NC(=O)/C(=C\c3ccc(OS(=O)(=O)c4ccccc4)c(OC)c3)C(=N)N21 | inactive

SMILES | outcome
COCc1cc(CN2CCCC2)c(O)c2ncccc12 | inactive
O=C1C(C2=C(O)c3ccccc3C2=O)=Nc2ccccc21 | inactive
Cc1snc(S(=O)(=O)/C(C#N)=N/Nc2cccc(C(F)(F)F)c2)c1C#N | inactive
COc1cc(/C=C2\C(=O)ON=C2c2ccccc2)cc(Br)c1O | inactive
C[C@H](NC(=O)C1CCC(CNC(=O)[C@@H]2CCCN2C(=O)OC(C)(C)C)CC1)C(=O)O (stereo not given in full) | inactive
Cc1ccc(F)c(NC(=O)/C(C#N)=C(\O)c2ccc(C(C)(C)C)cc2)c1 | inactive
NS(=O)(=O)c1ccc(NC(=S)NNC(=O)c2ccc(Br)o2)cc1 | inactive
O=C1ON=C(c2ccccc2)/C1=C/c1ccc(O)c(O)c1 | inactive
CS(=O)(=O)c1ccc2c(c1)sc1nc(=O)c(/C=C3/C=CC(=O)C(O)=C3)c(N)n12 | inactive
Cc1ccc(S(=O)(=O)/N=C2/NC(=O)/C(=C\c3cc(Br)cc(Br)c3O)S2)cc1 | inactive
O=C(NCCc1ccccc1)c1ccc2c(=O)[nH]c3c(C(=O)NCC4CCCO4)sc(=S)n3c2c1 (stereo not given) | inactive
CCN1CCN(CCNC(=O)c2ccc3nc(-c4cccc(C)c4)c(-c4cccc(C)c4)nc3c2)CC1 | inactive
N#C/C(=C(/O)Cc1cccc2ccccc12)c1nc2ccccc2s1 | inactive
Cc1[nH][nH]c(=O)c1C(c1ccc(-c2ccc(Cl)c(C(=O)O)c2)o1)c1c(C)[nH][nH]c1=O | inactive
O=C1CCCC2=C1C1(CCCCC1)N=C(Nc1nc3ccccc3o1)N2 | inactive
O=C(COc1ccccc1/C=C\c1[nH]c(=O)[nH]c(=O)c1[N+](=O)[O-])Nc1ccccc1 | inactive
O=C1C=C(N(CCO)Cc2ccccc2)c2ccccc2C1=O | inactive
COc1ccc2cc(C(N)=O)c(=Nc3ccc(C)cc3)oc2c1 | inactive
CC1=NN(c2ccccc2)C(=O)/C1=C/c1c(O)n(-c2ccc(F)c(Cl)c2)[nH]c1=O | inactive
N#C/C(=C\c1coc2ccc(O)cc2c1=O)C(=O)Nc1nc2ccccc2s1 | inactive
